SMARCA2 act: SMARCA2 (BRM) function activators, primary screen, cell-based, luminescence, high throughput. 370,000 compounds, 1% hits. activation, % at 9.1 µM. MG213 cells, MMTV-luciferase reporter, dexamethasone, overnight. AID 652017, 2013; in the data active means activation above about 7.8%;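 further: 0% = vehicle wells and 100% = reference activator wells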
Vif imaging: HIV Vif self-association inhibitors, primary screen, imaging, HEK293T, single point; HEK293T cells, Vif self-association by quenched fluorescence, 24 h; inhibition, % at 7.49 µM; 340,000 compounds, 0.35% hits; AID 602346, 2012; in the data active means inhibition above about 50%, passing the limit was not always enough; inconclusive means no clear call, values can overlap the other calls; inactive means below about 31%
SKN-1 inh: suppressors of acrylamide-induced Pgst-4::GFP reporter in worms, primary screen, SKN-1 inhibitor project, whole organism, uHTS, GFP/RFP fluorescence ratio, strain VP596. inhibition, % at 21.8 µM. C. elegans VP596 Pgst-4::GFP/RFP ratio, 24 h. 360,000 compounds, 0.49% hits;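 active means interference check ratio from 0.5 to 1.5 plus GFP to RFP signal ratio inhibition reaching or exceeding a fixed threshold, cut at about 30% in these data, passing the limit was not always enough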
GRIN3A LBD mod: binders of NR3A ligand-binding domain, primary screen, biophysical, differential scanning fluorimetry, uHTS; NR3A LBD differential scanning fluorimetry, Tm shift; 0% = protein alone, 100% = glycine-bound protein; 340,000 compounds, 2.5% hits; Tm shift relative to glycine control, % at 25 µM;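 active means melting temperature shift of at least 10% of the positive control shift, at one fixed dose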
esBAF inh: Bmi1 luciferase reporter increase in mESCs, primary screen, esBAF inhibitor project, mouse ES cells, Bmi1 luciferase knock-in, single point | 24 h; 100% = twice the neutral-well signal | reporter increase, % at 12.5 µM | 350,000 compounds, 2% hits | AID 602393, 2012; in the data active means activation above about 40%; inconclusive means no clear call, values can overlap the other calls;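 further: 0% = median of the plate's neutral control wells and 100% = double that signal; a rise in the Bmi1 reporter signal indicates esBAF inhibition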
NadD inh: inhibitors of S. aureus NadD, primary screen, biochemical, colorimetric, uHTS; Nicotinate-nucleotide adenylyltransferase NadD (Staphylococcus aureus N315); purified NadD enzyme, colorimetric absorbance read-out; inhibition, % at 20 µM; 360,000 compounds, 0.78% hits; in the data active means inhibition above about 26%
* hit, by the source's call; ? = inconclusive; nt = not tested or not shown. This is a sample that favours compounds with a hit; in the whole collection about 5.2% have one here.

SMILES	SMARCA2 act	Vif imaging	SKN-1 inh	GRIN3A LBD mod	esBAF inh	NadD inh
COc1ccc(C(=O)Cc2cc(OC)c(OC)cc2[N+](=O)[O-])c(OC)c1	0	2	5	1	52*	-6
N#C/C(=C/c1ccc2c(c1)OCO2)C(=O)NCCc1c[nH]c2ccccc12	nt	3	3	9	nt	-10
Cc1ccc(S(=O)(=O)N(C)C[C@H]2Oc3ccc(NC(=O)Cc4ccccc4)cc3C(=O)N([C@H](C)CO)C[C@@H]2C)cc1	nt	nt	nt	nt	8	nt
COCC#Cc1cnc2c(c1)C(=O)N([C@@H](C)CO)C[C@@H](C)[C@H](CN(C)C(=O)Nc1cccc(F)c1)O2	nt	nt	nt	nt	4	nt
O=C(/C=C/c1cccs1)c1cc(Cl)ccc1O	-2	-6	11	2	13	-8
COc1ccc(/C=C/c2nc(-c3ccccc3O)n[nH]2)cc1OC	-1	-18	1	27*	62*	3
CCNC(=S)N/N=C/c1cc(C)n(-c2ccc(Cl)cc2)c1C	6	6	15	-2	nt	8
COc1ccc(Nc2nc3ccccc3nc2NS(=O)(=O)c2ccc(NC(C)=O)cc2)cc1	2	-20	15	12*	nt	5
CCOC(=O)c1c(C)oc2c1c(C=NCc1ccccn1)c(O)c1ccccc12	-1	-14	33	-2	nt	-7
O=C(N/N=C/c1ccc2cccc(OCc3ccccc3)c2n1)c1ccc(Br)cc1	0	-2	0	-1	nt	30
CC1CCCCC1NC(=O)CN1C(=O)COc2ccccc21 (centres undefined)	-1	nt	9	-1	nt	-3
COC(=O)CN1C(=S)N(c2ccc(OC)cc2)C(=O)/C1=C/c1ccc(N2CCOCC2)cc1	-4	0	37*	-2	nt	1
CC1(C)CC(c2nc(-c3ccccc3)cs2)CCS1 (centres undefined)	4	0	33	10*	nt	13
CCc1cc(C(=O)NNC(=S)Nc2cccc(C)c2)cs1	3	15	16	-6	50*	5
COc1cc(NC(=O)c2ccc(OC)c([N+](=O)[O-])c2)ccc1NC(=O)c1ccco1	-4	-16	-6	17*	nt	-6
COc1cccc(/C=C(\C#N)c2nc3ccc(C)cc3[nH]2)c1OCC(=O)O	2	-3	-10	-1	51*	8
Cn1cccc1/C=C1\SC(=S)N(NC(=O)c2ccc(F)cc2)C1=O	-3	-4	22	-4	nt	0
OC[C@H]1Nc2ccc(-c3cccc(F)c3)cc2[C@H]2[C@@H]1CCN2Cc1ccncc1	nt	nt	nt	nt	9	nt
Cn1c(CNc2nc3ccccc3n2C)nc2ccccc21	0	-1	-14	0	68*	-1
CCn1cc([N+](=O)[O-])c(C(=O)N2N=C(c3ccc4ccccc4c3)CC2c2cc(Br)ccc2O)n1 (centres undefined)	nt	nt	-6	6	-4	40*
CC(C)NC(=S)N/N=C/c1sc(N2CCCCC2)nc1-c1cccs1	-1	-9	16	-2	67*	13
O=C(O)c1ccccc1SCc1csc(-c2ccccc2)n1	3	18	12	-1	47*	-5
O=C(Nc1ccc([N+](=O)[O-])cc1)C(Cc1ccccc1)N1C(=O)c2cccc3cccc(c23)C1=O (centres undefined)	0	-10	2	11*	0	20
Cc1ccc(NC(CNS(=O)(=O)c2ccc(Cl)cc2)c2ccccc2)cc1 (centres undefined)	-1	-3	24	11*	-7	6
COc1ccc2c(c1)CCc1c(C(=O)NCc3ccco3)noc1-2	nt	-10	3	10	42*	-12
SMILES	SMARCA2 act	Vif imaging	SKN-1 inh	GRIN3A LBD mod	esBAF inh	NadD inh
Cc1noc(C)c1NC(=O)N(C)C[C@H]1OCCCC[C@@H](C)Oc2ccc(NC(=O)CCC(F)(F)F)cc2C(=O)N([C@H](C)CO)C[C@@H]1C	nt	nt	nt	nt	2	nt
CCC(=O)N(C)C[C@H]1Oc2cc(-c3cncnc3)ccc2S(=O)(=O)N([C@@H](C)CO)C[C@@H]1C	nt	nt	nt	nt	11	nt
COc1ccc(/C(C#N)=C/c2cccnc2)cc1	5	-4	25	nt	42*	-5
COc1ccc(C(=O)/C=C/Nc2cc(C)on2)c(OC)c1	3	-6	-4	31*	66*	7
COc1cc(/C=C2\SC(=Nc3ccc(Cl)c(C(=O)O)c3)NC2=O)c(Br)c(Br)c1O	-3	?	25	13*	0	70*
Cc1cc(C(=O)Nc2cccc(O)c2)c(C)o1	0	-6	6	17*	37	0
C=C(C)Cn1c(SCC(=O)N/N=C/c2c(O)ccc3ccccc23)nc2ccccc2c1=O	-2	-2	1	-2	nt	35*
CCN(CC)C(=O)c1nc(-c2cccc3ccccc23)no1	8	3	19	nt	70*	-11
COc1ccc(NC(=O)N(C)C[C@@H]2Oc3ccc(NC(=O)Cc4cn(C)c5ccccc45)cc3C(=O)N([C@@H](C)CO)C[C@H]2C)cc1	nt	nt	nt	nt	2	nt
C[C@H](CO)N1C[C@H](C)[C@@H](CN(C)S(=O)(=O)c2cccs2)Oc2ccc(NS(C)(=O)=O)cc2CC1=O	nt	nt	nt	nt	7	nt
O=C1CCc2ccccc2O1	1	15	13	0	2	0
CC(=O)c1sc(N/N=C/c2cccc(O)c2)nc1C	2	nt	2	14*	63*	4
O=C(N=Nc1c(O)[nH]c2ccccc12)c1cccc(S(=O)(=O)Nc2ccccc2Cl)c1	0	2	-3	3	nt	22
CCC(=O)Nc1ccc2c(c1)C(=O)N(C)[C@@H]1CC[C@H](CC(=O)NCc3ccc(OC)cc3)O[C@H]1CO2	nt	nt	nt	nt	-6	nt
COc1ccc(-c2n[nH]c(C)c2-c2ccc(Cl)cc2)c(O)c1	-1	-12	-6	10*	nt	-2
O=C(CC1C=Cc2ccccc2N1C(=O)c1ccccc1)c1ccccc1 (centres undefined)	0	-6	5	10*	2	-12
O=C(CC(=O)c1ccccc1)Nc1ccc2c(c1)OCCO2	5	-8	25	-28	37	-5
C[C@H]1CN([C@@H](C)CO)C(=O)Cc2cc(NS(=O)(=O)c3cccs3)ccc2O[C@H]1CN(C)Cc1ccccc1	nt	nt	nt	nt	-8	nt
CCOc1ccccc1NC(=O)CSc1ncnc2c1oc1ccccc12	-2	6	34*	-4	4	-11
CN(C)C(=O)C[C@@H]1C=C[C@@H](NC(=O)NC2CCCCC2)[C@@H](CO)O1	nt	nt	nt	nt	-1	nt
O=C(/C=C/Nc1ccccc1C(=O)O)c1cccs1	4	3	11	-5	nt	-1
COc1ccc(S(=O)(=O)Nc2c(C)nc3nc(C)[nH]n3c2=O)cc1	-3	34	-1	1	9	-4
